# LASV entry inh – Lassa virus entry inhibition. Lassa virus pseudotype entry inhibition, cell reporter. Potency, µM (titrated, usually from 37.9 µM), without a hit: at the top dose activity change, negative = inhibition, usual class: inhibitors. 300,000 compounds, 1.2% hits; calls by dose curve; tested in HEK293 cells; note: potency is the fitted concentration of half-maximal effect; nearly all actives have a fitted effect of over 50% in size
# HCMV antiviral – human cytomegalovirus inhibition. HFF cells, HCMV-luciferase reporter, 72 h; active compounds read low. activity change, negative = inhibition, % at 57.5 µM. 410,000 compounds, 4.5% hits. AID 1259415; in the data active = activity change below about -60%; inconclusive = no clear call, values can overlap the other calls; inactive = above about -39%
#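 After 16 h attachment at 37C, HFF cells received test compound and HCMV-luciferase (1 PFU/cell); reporter luminescence read 72 h later, data normalized against buffer-only and known inhibitor Salinomycin.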
# HCV inh – HCV inhibition. Potency, µM (series often up to 41.8 µM), for the others: at the highest dose activity change, negative = inhibition, usual class: inhibitors. Huh7.5.1 HCVcc-Cre infection, luciferase reporter, 44 h. 340,000 compounds, 3.4% hits; active = well fitted inhibition curve with a large enough effect; inconclusive = small, poorly fitted or top-dose-only effect, or another doubt; inactive = no such curve, though single readings can be large or run the other way; note: potency is the fitted concentration of half-maximal effect
#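 Seed cells (1,000/well) for 4 h; treat with compound and infect with HCVcc-Cre, moi about 0.5. Incubate 44 h, then detect luciferase activity.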
# VACV mCherry inh – vaccinia inhibition (mCherry reporter); Vaccinia virus mCherry reporter infection, fluorescence; Potency, µM (series often up to 36.5 µM), without a hit: at the top dose activity change, negative = inhibition, usual class: inhibitors; 310,000 compounds, 0.63% hits; calls by dose curve; tested in A549 cells; note: potency is the fitted concentration of half-maximal effect; nearly all actives have a fitted effect of over 35% in size
# MARV entry inh – blocks Marburg virus binding to or entry into cells; AID 540276; 300,000 compounds, 1.8% hits; Potency, µM (series often up to 37.8 µM), inactives show top-dose activity change, negative = inhibition, most hits filed as inhibitors; Marburg virus pseudotyped entry inhibition, cell reporter; calls by dose curve; tested in HEK293 cells; note: potency is the fitted concentration of half-maximal effect
# VACV Venus inh – inhibitors of vaccinia virus (Venus reporter); Potency, µM (doses to about 36.5 µM), inactives show at the top dose activity change, negative = inhibition, usual class: inhibitors; Vaccinia virus Venus reporter expression, fluorescence; 330,000 compounds, 0.46% hits; calls by dose curve; tested in A549 cells; note: potency is the fitted concentration of half-maximal effect; nearly all actives have a fitted effect of over 30% in size
# Active calls of the source: *; i = inactive; ? = inconclusive; / = no result given; [ ] = dose if it differs, or a comment. Only some compounds are listed: those with a hit (about 7.8% of all), similar ones and a draw of the others. % is set by controls: 0 for no effect and ±100 for the full control effect.
SMILES,LASV entry inh,HCMV antiviral,HCV inh,VACV mCherry inh,MARV entry inh,VACV Venus inh
CCOc1ccc(-n2c(SCC(=O)Nc3ccc(CC)cc3)nc3c(oc4ccccc43)c2=O)cc1,2%[46.1 µM],18,/,-12%,-5%[46.1 µM],-15%
CCOC(=O)C1=C(C)OC(N)=C(C#N)[C@H]1c1cc2ccccc2nc1N1CCCCC1,/,/,/,/,1%,/
COC(=O)c1c(-c2ccc(SC)cc2)sc2ccc(OC)cc12,/,197,45%[8.37 µM],i,/,-23%
COC(=O)C1=C(C(=O)OC)[C@@H]2N(C)c3ccccc3[C@@]23CCC(=O)N(Cc2cc(OC)c(OC)c(OC)c2)C3=N1,/,/,/,/,-12%[14.2 µM],/
Cc1ccccc1-c1nc(CNC(=O)Nc2ccccc2)c(C)o1,9%[46.1 µM],-18,/,5%,/,1%
O=C(NCc1ccco1)c1csc2c1CCCC2,8%,-65*,8%,-13%,0%[46.1 µM],-9%
CC(=O)c1ccc(N2CCN(C(=O)Nc3ccc(C(C)C)cc3)CC2)cc1,?,-82*,3.2µM*,?,3.2µM*,-28%
Cc1ccc(C2=Nc3ccccc3N(CC(=O)Nc3cccc(F)c3)C(=O)C2)cc1C,?,31,/,?,/,-18%
CCc1nn2c(=O)cc(COC(=O)c3ccc(NC(=O)C4CCCCC4)cc3)nc2s1,-1%[46.1 µM],8,/,i,/,-17%
O=C(NCc1cccnc1)c1cc(S(=O)(=O)N2CCCCC2)ccc1Cl,24%,-26,-5%,-8%,-8%,-9%
NC(=O)c1ccc(Nc2nc(C(N)COCc3ccccc3)cs2)cc1 (stereo not drawn),/,-37,/,32%,/,-1%
NC(=O)C1CCN(C(=O)Cn2c(-c3cccs3)cc3ccccc32)CC1,-11%[46.1 µM],31,/,-5%,/,3%
COc1ccc(N(CC(=O)Nc2cc(C)on2)S(=O)(=O)c2cc(C)ccc2C)cc1,-26%,-91*,-16%,/,?,/
COc1ccc(/C=C/C(=O)c2ccc(C(=O)/C=C/c3ccc(OC)c(OC)c3)cc2)cc1OC,/,-76*,4.5µM*,/,/,/
CCc1ccc(NC(=O)CCn2c(=O)c3cccn3c3ccccc32)cc1,?,25,11µM*,-9%,?,-11%
Cc1nc(C(F)(F)F)ccc1C(=O)N1CCC1(C)C(=O)NS(=O)(=O)c1cccc(Cl)c1 (stereo not drawn),/,-91*,/,-10%,/,-2%
Cc1cc(C)n(-c2cccc(C(=O)NCC3Cc4cc(Cl)cc(-c5cnccn5)c4O3)c2)n1 (stereo not drawn),/,/,/,-19%,/,-5%
COC(=O)C1=C(c2ccc(OC(F)(F)F)cc2)C[C@@H]2CC[C@H]1N2C(=O)N1CCOCC1,/,-22,?,-2%,/,-18%
Cc1ccc(Cn2c(CN3CCN(c4cccc(Cl)c4)CC3)nc3c2c(=O)n(C)c(=O)n3C)cc1,-23%[46.1 µM],28,/,-10%,-3%[46.1 µM],-12%
O=S(=O)(NCc1cccnc1)c1ccc2ccccc2c1,-6%[46.1 µM],-63*,-28%,-5%,-19%[46.1 µM],7%
CCn1c(=O)c2cc(C(=O)N(CCN(C)C)Cc3ccccc3)sc2c2ccccc21,23%[46.1 µM],?,/,?,4%[46.1 µM],-19%
COCCN(C(=O)CSc1nnc2cc(C)c3ccccc3n12)c1c(N)n(Cc2ccccc2)c(=O)[nH]c1=O,?,-94*,-23%,-7%,?,3%
O=C(NCc1cccs1)c1ccc(Cn2c(SCc3cccc(F)c3)nc3cccnc32)cc1,?,-70*,/,-21%,/,-21%
COc1cccc(CNC(=O)c2cc(-c3ccc(Cl)cc3)n[nH]2)c1,18%[46.1 µM],-14,/,-3%,/,-6%
CCOc1ccc(NC(=O)c2c(C)nn(-c3ccc(F)cc3)c2-n2cccc2)cc1,?,2,/,-2%,/,0%
SMILES,LASV entry inh,HCMV antiviral,HCV inh,VACV mCherry inh,MARV entry inh,VACV Venus inh
CCC(=O)Nc1ccccc1-c1nc2ccccc2n(C(C)C(=O)Nc2ccc(OC)cc2)c1=O (stereo not drawn),-25%[46.1 µM],5,/,-1%,-25%[46.1 µM],-3%
CCCNC(=O)OC[C@H]1O[C@H](CCON=C(C)CCN2CCCCc3nc(C)c(C)cc32)C=C[C@H]1Oc1ccc(OC)cc1,/,/,/,/,-26%[14.2 µM],/
Fc1cccc(/C=C2\CCCC3=C2NC(=S)NC3c2cccc(F)c2)c1 (stereo not drawn),/,-25,8.9µM*,/,/,/
COc1cc2nc(N3CCOCC3)nc(NC3CC3)c2cc1OC,/,/,/,-18%,/,-7%
CCOC(=O)C1=CN(CCC=C(C)C)C(=O)NC1c1ccccc1 (stereo not drawn),?,/,/,/,7%[14.2 µM],/
Cc1ccc2[nH]c(O)c(N=NC(=O)CCc3ccccc3)c2c1Br,1%,-61*,-23%,-12%,8%,-1%
O=C(Cn1c(SCc2cccc(F)c2)nc2cccnc21)Nc1ccc(F)c(Cl)c1,0%[46.1 µM],-73*,/,-19%,/,-23%
O=C(NCc1ccccc1)C(c1ccc(-c2ccccc2)cc1)N1CCN(C(=O)C2CCCO2)CC1 (stereo not drawn),/,?,/,2.8µM*,/,?
O=[N+]([O-])c1ccc(N=Nc2c(Cl)cc(O)cc2Cl)cc1,/,-100*,5µM*,?,/,?
Cc1ccc(C=Nc2ccc(N(C)C)cc2)o1,?,-76*,3%,-11%,38%,-3%
CCOc1ccccc1OCCCOc1ccc([N+](=O)[O-])cc1Cl,11%,-18,13µM*,/,-2%[46.1 µM],-27%
O=C(COc1ccccc1)NCC(=O)Nc1ccc(S(=O)(=O)NCc2ccco2)cc1,-8%,-103*,17%,/,4%,-17%
CC[N@+]1(C)CCC[C@H](OC(=O)C(O)(c2ccccc2)c2ccccc2)C1,/,/,/,/,9%,/
COc1ccc(Cl)cc1NC(=O)CN(C)CC(=O)Nc1c(C)n(C)n(-c2ccccc2)c1=O,/,0,3.5µM*,/,/,/
CCN(CC)CCCN(C(=O)c1ccc(OC)cc1)c1nc(-c2ccc(OC)cc2)cs1,?,-63*,?,-13%,?,-24%
CC(C)(C)Nc1oc(-c2ccccc2)nc1-c1cccc2ccccc12,/,/,/,/,-4%[14.2 µM],/
Cc1ccccc1CNC(=O)CCS(=O)(=O)c1cc2c3c(c1)CCN3C(=O)CC2,12%[46.1 µM],-2,/,-8%,/,1%
COc1cccc(Cn2c(=O)n(-c3cc(C)cc(C)c3)c(=O)c3oc4ccccc4c32)c1,1%[46.1 µM],-25,/,-7%,/,-9%

# Screening results (PubChem BioAssay)
